N-glyco inh – N-linked glycosylation inhibition; D54 ERlucT glycosylation luciferase reporter, 24 h; percent of 100 nM tunicamycin response; reporter increase, % at 12.5 µM; 0.23% of 360,000 active;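 active = mean luciferase reporter signal, scaled so untreated is 0 and the glycosylation-blocking control 100, at or above a set limit in every replicate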;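 also: luciferase carries N-glycosylation sites so blocking glycosylation raises the light; 0% = median of neutral control wells and 100% = median of 100 nM tunicamycin wells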
FID counter – fluorescent intercalator displacement, NS3 helicase counter-screen | inhibition, % at 7.9 µM | 0.17% of 290,000 active | DNA fluorescent intercalator displacement, fluorescence | AID 1845; in the data active = inhibition above about 37%;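 also: 0% = vehicle and 100% = reference compound; higher means more ethidium bromide displaced from hairpin DNA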
RAD52 inh – RAD52 (human) annealing inhibition | recombinant RAD52 DNA annealing, FRET fluorescence | inhibition, % at 18.7 µM | 0.46% of 360,000 active | AID 651710;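 active = every replicate showing at least 50% inhibition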
RAD54 branch – blocks human RAD54 Holliday junction branch migration | Q92698 | inhibition, % at 10.4 µM | 0.14% of 360,000 active | FAM/BHQ fluorescence;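 active = mean normalized replicate activity at least 40 and at least half of replicates scoring 40 or more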;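 also: 0% = median of neutral control wells and 100% = median of positive control wells; inhibitors cause a drop in the FAM fluorescence signal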
NRP1-CendR mod – alters CendR peptide binding to human NRP-1; FAM-RPARPAR peptide binding to NRP-1, fluorescence polarization; inhibition, % at 25 µM; 0.85% of 360,000 active; AID 602438;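 active = inhibition or corrected inhibition above about 18%, plus a signal ratio from 0.5 to 1.5, limit read from the data, passing the limit was not always enough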
miR-122 sensor – blocks miR-122 activity in Huh7 sensor cells. activation (reporter increase), % at 12.5 µM. Huh7 miR-122 Renilla luciferase sensor, 48 h; neutral wells = 0, positive control = 100. AID 602342. 0.3% of 340,000 active;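 active = mean replicate activation score at least 90 and every replicate individually at or above 90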;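 also: higher luciferase means less miR-122 activity so hits act as miR-122 inhibitors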
Active calls of the source: *; ? = inconclusive; . = no result shown; ! = a repeat was not active; [ ] = remark or other dose. In the library only some 1.5% were active in any assay of this set; here they are far more common.

SMILES | N-glyco inh | FID counter | RAD52 inh | RAD54 branch | NRP1-CendR mod | miR-122 sensor
CO[C@@H]1CN(C)C(=O)c2cc(NC(=O)C3CCCC3)ccc2OC[C@H](C)N(CC2CC2)C[C@H]1C | . | . | 14.1 | -12.1 | . | .
CC1=CC(C)(C)[N+](C)(C)c2ccc(C)cc21 | 4.1 | 7.4 | -12.7 | . | 38.2* | -5.5
C[C@H]1CN([C@@H](C)CO)C(=O)Cc2cc(NS(C)(=O)=O)ccc2O[C@H]1CN(C)S(=O)(=O)c1ccc(F)cc1 | . | . | -0.3 | 9.3 | . | 13.9[16.7 µM]
Cc1[nH]n(-c2ccccc2)c(=O)c1/C=N/NC(=O)c1cccc([N+](=O)[O-])c1 | 0.3 | 3.6 | . | -11.8 | -8.9 | 9.1
Cn1c(Cn2c(=O)sc3ccccc32)nnc1SCC(=O)N1CCN(c2ccccc2)CC1 | 0.3 | -14.5 | -4.5 | -3.9 | 27.0* | -5.2
Cc1ccc(C(c2cc(Cl)c3cccnc3c2O)N2CCN(C)CC2)cc1 (configuration not stated) | 43.3* | -14.9 | . | 8.5 | 1.9 | -0.5
CN(C)CCCN(C(=O)COc1ccc(Cl)cc1)c1nc2c(F)cccc2s1 | 1.1 | 3.8 | 11.6 | . | -9.8 | .
CN(C)CCCNC(=O)C[C@H]1C[C@H](C(=O)N2CCCCC2)[C@@]2(CCc3ccccc3)c3[nH]c4cc(-c5ccco5)ccc4c3CCN2C1=O | -7.3 | . | 75.1* | -8.7 | -14.1 | -6.1
O=c1cc(CO)oc(C(Nc2ccccn2)c2ccc(F)cc2)c1O (configuration not stated) | 0.1 | -18.0 | . | 0.2 | 5.5 | 1.7
O=C(Nc1ccc2c(c1)[C@@H]1C[C@@H](CC(=O)N3CCCCC3)O[C@H](CO)[C@@H]1O2)C1CCOCC1 | . | . | 11.7 | 24.1 | . | -0.2[16.7 µM]
COc1ccccc1S(=O)(=O)Nc1ccc2c(c1)C(=O)N(C)C[C@H](OC)[C@@H](C)CN[C@@H](C)CO2 | . | . | -4.8 | 3.0 | . | .
C/C=C/c1ccc2c(c1)O[C@@H](CN(C)C(=O)Nc1cccc(F)c1)[C@H](C)CN([C@H](C)CO)S2(=O)=O | . | . | 6.5 | 7.1 | . | 19.5[16.7 µM]
Cc1cc(C)cc(OCCCN2CCC(C(O)(c3ccccc3)c3ccccc3)CC2)c1 | . | . | 1.5 | . | . | .
C/C=C/c1ccc(C2[C@H]3CNC[C@@H]2N3Cc2ccccc2OC)cc1 (some centres not stated) | . | . | -4.7 | . | . | .
CC(C)NC(=O)N(C)C[C@H]1Oc2ccc(N(C)C)cc2C(=O)N([C@H](C)CO)C[C@@H]1C | . | . | 6.1 | 2.7 | . | -2.2[16.7 µM]
O=C(Cc1ccccn1)N[C@H]1CC[C@@H](CCNS(=O)(=O)c2cccc(F)c2)O[C@@H]1CO | . | . | -12.4 | 3.4 | . | 27.1[16.7 µM]
COc1ccc(C(=O)Nc2ncc3c(n2)CC(c2ccco2)CC3=O)cc1 (configuration not stated) | 8.9 | -16.6 | -17.6 | 3.5 | 35.7* | .
O=C(Nc1cc(F)ccc1F)N1C[C@@H]2[C@H](c3ccccc31)[C@@H](CO)N2Cc1ccncc1 | . | . | -27.0 | -2.5 | . | -19.9[16.7 µM]
CN(C)C(=O)c1cccc(-c2cnc3c(NC=O)cc(-c4ccccc4Cl)cn23)c1 | 35.5* | . | -9.8 | -6.1 | -13.4 | .
CC1(C)CC(=O)/C(=C\c2cccc([N+](=O)[O-])c2)C(C)(C)N1 | ? | 4.8 | 2.8 | . | 31.3* | .
COc1cccc(CC(=O)OCC(=O)N(C)CC(=O)Nc2ccccc2Cl)c1 | 1.6 | . | -7.2 | 6.6 | 19.9* | -2.3
CC(=O)N(C)C[C@@H]1[C@@H](c2ccc(-c3cccnc3)cc2)[C@H](CO)N1C(=O)C1CC1 | . | . | 3.6 | 0.6 | . | 258.3*[16.7 µM]
C[C@@H]1CN([C@H](C)CO)C(=O)c2cc(C#CC3CCCCC3)cnc2O[C@H]1CN(C)S(C)(=O)=O | . | . | -1.6 | -2.0 | . | -0.5[16.7 µM]
COC(=O)c1cc2ccccc2c(-c2c(OC)c(C(=O)OC)cc3ccccc23)c1OC | -4.2 | -36.7 | . | 9.3 | 0.0 | -13.6
COc1cc(C(=O)n2nc(C)cc2C)ccc1O | 2.0 | -6.3 | . | -4.8 | 33.0* | 1.2
SMILES | N-glyco inh | FID counter | RAD52 inh | RAD54 branch | NRP1-CendR mod | miR-122 sensor
CCN(CCNC(=O)C1CCN(Cc2nc(-c3ccc(Cl)cc3)oc2C)CC1)c1ccccc1 | 0.8 | 44.1* | . | 1.7 | 2.6 | -11.9
CCOC(=O)N1CCN(C(=O)Nc2ccc3nc(C)c(C)nc3c2)CC1 | -0.9 | -14.8 | . | 5.5 | 44.4* | .
Cc1ccc(S(=O)(=O)N2[C@@H]3CNC[C@H]2C3c2ccc(-c3cccc(C)c3)cc2)cc1 (some centres not stated) | . | . | 51.4*! | . | . | .
CN(C(=O)COC(=O)c1nc(-c2ccccc2)n(-c2ccccc2)n1)C1CCS(=O)(=O)C1 (configuration not stated) | 2.7 | -8.0 | . | -0.5 | 39.8* | -17.3
C[C@H]1CN([C@@H](C)CO)C(=O)c2cccc(NC(=O)Nc3ccc(C(F)(F)F)cc3)c2O[C@H]1CN(C)S(C)(=O)=O | . | . | 8.3 | -20.3 | . | -4.5[16.7 µM]
C[C@@H]1CN([C@H](C)CO)C(=O)Cc2cc(NC(=O)Cc3cn(C)c4ccccc34)ccc2O[C@H]1CN(C)Cc1ccc2c(c1)OCO2 | . | . | -40.5 | 6.4 | . | -9.6[16.7 µM]
CN(C)C(=O)[C@H]1[C@H](CO)[C@H]2Cn3c(ccc(/C=C/c4ccccc4)c3=O)[C@H]2N1CC1CC1 | . | . | -9.7 | . | . | .
NC1=NC[C@@H](Cc2ccc(O)cc2)N1CCCCC1CCCCC1 | 7.7 | . | -58.4 | 10.8 | 30.9* | -0.7
C[C@H]1CN([C@@H](C)CO)C(=O)c2cccc(NS(=O)(=O)c3ccc(F)cc3)c2O[C@@H]1CN(C)C(=O)Nc1cccc2ccccc12 | . | . | 9.0 | . | . | .
C#CCOCCOCCOCCNc1nc(N2CCOCC2)nc(N2CCN(C(=O)[C@H]([C@@H](C)CC)n3cc([C@@H](N)Cc4ccc(O)cc4)nn3)CC2)n1 | 0.0 | 15.1 | . | 10.7 | 13.9 | -4.4
O=C(CSC1=Nc2ccccc2C2=NC(Cc3c[nH]c4ccccc34)C(=O)N12)NC1CCCCC1 (configuration not stated) | 2.4 | -28.1 | . | -0.5 | -13.2 | 17.9
Cc1ccc(NS(=O)(=O)Cc2ccccc2)nc1 | -1.9 | 4.5 | -19.6 | . | 25.8* | .
O=S(=O)(N[C@H]1CC[C@H](CCNS(=O)(=O)c2ccccc2Cl)O[C@H]1CO)c1ccccc1 | . | . | 3.2 | -4.9 | . | .
C=CCn1c(N)cc(=O)nc1SC(C)C(=O)Nc1cccc2ccccc12 (configuration not stated) | 1.1 | -3.1 | . | -2.4 | 21.6* | 2.5
COC1=CC(=O)c2nc(Cl)ccc2C1=O | -18.0 | . | 13.6 | . | 25.6* | .
C[C@H]1CN([C@@H](C)CO)C(=O)c2cccc(NC(=O)c3ccncc3)c2O[C@@H]1CN(C)C(=O)Nc1ccccc1 | . | . | 5.7 | 7.1 | . | 7.7[16.7 µM]
CC(C)(C)OC(=O)N1CCC(NC(=O)c2nc[nH]c2C(=O)N2CCc3ccccc3C2)CC1 | 1.4 | . | -0.8 | -7.9 | 30.0* | 1.4
COc1ccc2c3c([nH]c2c1)[C@@H](CO)N(C)CC31CN(C(=O)NC(C)C)C1 | . | . | -19.6 | . | . | .
Cc1[nH]c2ccccc2c1/C=N/NC(=O)c1cc(-c2ccccc2)n[nH]1 | 1.2 | 6.7 | -12.6 | -1.7 | -9.6 | -5.4
CC(C)c1cccc(-c2ccc3c(c2)S(=O)(=O)c2cccc(C(=O)NCc4ccccc4Cl)c2C3=O)c1 | 196.9* | . | . | 3.8 | 2.5 | -3.6
COc1ccc(CN2CC3(C2)CN(C(=O)CN(C)C)[C@H](CO)c2[nH]c4cc(OC)ccc4c23)cc1 | . | . | 68.7* | . | . | .
CCC(=O)N1CC(=O)N2[C@H](CO)[C@H](c3ccc(-c4ccccc4F)cc3)[C@H]2C1 | . | . | -29.9 | . | . | .
Cn1c(=O)c2c(-c3ccccc3)n(-c3ccc(N)cc3)cc2n(C)c1=O | 6.2 | . | -32.8 | -7.6 | 36.6* | -2.8

Compound activity deposited in PubChem BioAssay by several laboratories.
